A number with no mark means an inactive call. Calls of active or inactive are those of the source. Calls come from the whole dose curve; as a rule, active = well fitted curve in the direction sought with a large enough effect in the repeat runs; inconclusive = weak or mixed curves; inactive = flat fitted curve, though single readings scatter.
Assay: qHTS assay to test for compound auto fluorescence at 460 nm (blue) in HEK293 cell free culture (AID 720681)
Details: cell-free medium, autofluorescence 405/460 nm (blue); series mostly up to 91.3 µM; fluorescence, % of fluorescent control: at the top concentration
Method in brief: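 Compounds were added to cell-free DMEM with 10% FBS and fluorescence read directly. The blue channel used 405 nm excitation and 460 nm emission, with triamterene as the reference fluorophore.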
% is set by controls: 0 for no effect and ±100 for the full control effect.

Row | SMILES | fluorescence, % of fluorescent control | Potency
1 | CN1C(=O)[C@@H](NC(=O)c2cc3ccccc3[nH]2)N=C(c2ccccc2)c2ccccc21 | 0.244% [at 46 µM] | 
2 | O=C(N[C@@H]1N=C(c2ccccc2F)c2cccc3c2N(CC3)C1=O)c1cc2ccccc2[nH]1 | 0.253% [at 46 µM] | 
3 | CCCCc1ccccc1 | -0.0128% | 
4 | Clc1ccc(C(Cl)(Cl)Cl)cc1Cl | 0.054% | 
5 | CCn1cc[n+](C)c1 (tested in a mixture with another compound) | -0.0212% | 
6 | CCCCC(CC)COC(=O)c1ccccc1C(=O)OCC(CC)CCCC (configuration not stated) | -0.379% | 
7 | CNC(=O)CSP(=O)(OC)OC | -0.267% | 
8 | [Cl][Hg][c]1ccccc1 | 0.261% | 
9 | ClCBr | -0.0756% [at 95.7 µM] | 
10 | CCNS(=O)(=O)C(F)(F)C(F)(F)C(F)(F)C(F)(F)C(F)(F)C(F)(F)C(F)(F)C(F)(F)F | -0.0173% | 
11 | CCOP(=S)(NC(C)C)Oc1ccccc1C(=O)OC(C)C (configuration not stated) | 0.0229% | 
12 | CCOP(=O)(OCC)Oc1nc(Cl)c(Cl)cc1Cl | -0.076% | 
13 | C[N+]1(C)[C@@H]2CC[C@H]1CC(OC(=O)C(CO)c1ccccc1)C2 (some centres not stated) |  | inactive
14 | C=CC(=C)C | 0.0531% | 
15 | Cc1cnc2c(C(=O)O)c(Cl)ccc2c1 | 0.035% | 

Assay: qHTS assay to test for compound auto fluorescence at 535 nm (green) in HEK293 cell free culture (AID 720682)
Details: cell-free medium, green autofluorescence 485/535 nm, hits give high values; series mostly up to 91.3 µM; activity change: at the top concentration
Method in brief: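 Measurement is a direct plate read of green fluorescence (485 nm in, 535 nm out) after compound addition to serum-supplemented DMEM lacking cells, with fluorescein used to express intensities.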

Row | SMILES | activity change | outcome
16 | O=c1c2ccccc2c(=O)c2c1cc(Cl)c1[nH]c3c([nH]c12)c(Cl)cc1c(=O)c2ccccc2c(=O)c13 | -0.0088% | 
17 | CCN(CC)CCN1C(=O)CN=C(c2ccccc2F)c2cc(Cl)ccc21 | -0.185% [at 46 µM] | 
18 | CNC(=O)O/N=C(\C)C(C)S(C)(=O)=O (configuration not stated) | -0.101% [at 920 µM] | 
19 | CCCCCCC[CH2][Sn]([Cl])([Cl])[CH2]CCCCCCC | -0.0678% | 
20 | O=C(NC(=O)c1c(F)cccc1F)Nc1ccc(Oc2ccc(C(F)(F)F)cc2Cl)cc1F | -0.0343% | 
21 | CN(C)C(=S)SSC(=S)N(C)C |  | inactive
22 | Nc1nc(N)nc(Cl)n1 | 0.0656% | 
23 | Oc1cc(Cl)c(Cl)c(Cl)c1Cl | 0.0905% | 
24 | O=[N+]([O-])c1ccc(Cl)c(Cl)c1Cl | 0.0189% | 
25 | Cc1cccc(Cc2cnc[nH]2)c1C | -0.0831% [at 46 µM] | 
26 | O=NN(CCO)CCO | -0.0037% | 
27 | C=CC(=O)[O][Sn]([CH2]CCC)([CH2]CCC)[CH2]CCC | 0.0109% | 
28 | CSSC | -0.0209% [at 95.7 µM] | 
29 | CCC[CH2][Sn]([CH2]CCC)([CH2]CCC)[CH2]CCC | -0.0158% | 
30 | CCCCON=O | 0.0955% [at 95.7 µM] | 
31 | CNC(=O)Oc1cc(C)cc(C(C)C)c1 | 0.0536% | 
32 | CCc1cccc(C)c1N(C(=O)CCl)[C@@H](C)COC | -0.054% | 
33 | NC(=O)C(Cl)Cl | -0.0007% | 
34 | CN1C(=O)[C@@H](NC(=O)c2cc3ccccc3[nH]2)N=C(c2ccccc2)c2ccccc21 | -0.233% [at 46 µM] | 

Row | SMILES | activity change | outcome
35 | O=C(N[C@@H]1N=C(c2ccccc2F)c2cccc3c2N(CC3)C1=O)c1cc2ccccc2[nH]1 | -0.0199% [at 46 µM] | 
36 | CCCCc1ccccc1 | -0.131% | 
37 | Clc1ccc(C(Cl)(Cl)Cl)cc1Cl | -0.0854% | 
38 | CCn1cc[n+](C)c1 (tested in a mixture with another compound) | 0.016% | 
39 | CCCCC(CC)COC(=O)c1ccccc1C(=O)OCC(CC)CCCC (configuration not stated) | 0.101% | 
40 | CNC(=O)CSP(=O)(OC)OC | 0.113% | 
41 | [Cl][Hg][c]1ccccc1 | -0.0035% | 
42 | ClCBr | 0.0441% [at 95.7 µM] | 
43 | Cc1ccc2cc3c(ccc4ccccc43)c3c2c1CC3 | 0.0509% [at 46 µM] | 
44 | CSC(C)(C)/C=N/O | 0.0639% | 
45 | CCNS(=O)(=O)C(F)(F)C(F)(F)C(F)(F)C(F)(F)C(F)(F)C(F)(F)C(F)(F)C(F)(F)F | -0.005% | 
46 | CCOP(=S)(NC(C)C)Oc1ccccc1C(=O)OC(C)C (configuration not stated) | 0.0507% | 
47 | CC(Cl)CCl (configuration not stated) | -0.0131% | 
48 | CCOP(=O)(OCC)Oc1nc(Cl)c(Cl)cc1Cl | -0.0001% | 
49 | CNC(C)(C)Cc1ccccc1 | 0.136% [at 18.6 µM] | 
50 | C[N+]1(C)[C@@H]2CC[C@H]1CC(OC(=O)C(CO)c1ccccc1)C2 (some centres not stated) |  | inactive
51 | C=CC(=C)C | 0.0903% | 
52 | Cc1cnc2c(C(=O)O)c(Cl)ccc2c1 | -0.12% | 

Reference: PubChem BioAssay (Tox21)
